eIF4E-4G inh: eIF4E/eIF4G interaction inhibition in translation initiation; P63073+Q04637; TR-FRET eIF4E-eIF4GI(517-606) binding, 2 h; inhibition, % at 21.7 µM; actives 0.37% (n = 220,000); AID 782;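 active = inhibition above about 30%, limit read from the data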;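 also: 0% = full FRET control wells and 100% = background wells lacking eIF4GI fragment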
14-3-3 Bad inh: disrupts binding of bovine 14-3-3 zeta to phospho-Bad peptide; inhibition, % at 21.7 µM; actives 0.71% (n = 220,000); P63103; TR-FRET 14-3-3zeta/Dy647-pBad peptide displacement, 1 h;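 active = inhibition above about 70%, limit read from the data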;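 also: 0% = full 14-3-3 plus peptide FRET controls and 100% = background without 14-3-3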
Hck Nef HTS: inhibitors of human Hck kinase activated by Nef | P08631 | Recombinant Hck-YEEI plus Nef, Z-Lyte FRET kinase assay | inhibition, % at 20 µM | actives 0.68% (n = 220,000);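 active = Hck-Nef kinase inhibition above about 50%, limit read from the data; inactive = inhibition below that limit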;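 also: 0% = DMSO with Hck plus Nef and 100% = Hck alone without Nef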
Target sequence (P08631 whole entry, looked up): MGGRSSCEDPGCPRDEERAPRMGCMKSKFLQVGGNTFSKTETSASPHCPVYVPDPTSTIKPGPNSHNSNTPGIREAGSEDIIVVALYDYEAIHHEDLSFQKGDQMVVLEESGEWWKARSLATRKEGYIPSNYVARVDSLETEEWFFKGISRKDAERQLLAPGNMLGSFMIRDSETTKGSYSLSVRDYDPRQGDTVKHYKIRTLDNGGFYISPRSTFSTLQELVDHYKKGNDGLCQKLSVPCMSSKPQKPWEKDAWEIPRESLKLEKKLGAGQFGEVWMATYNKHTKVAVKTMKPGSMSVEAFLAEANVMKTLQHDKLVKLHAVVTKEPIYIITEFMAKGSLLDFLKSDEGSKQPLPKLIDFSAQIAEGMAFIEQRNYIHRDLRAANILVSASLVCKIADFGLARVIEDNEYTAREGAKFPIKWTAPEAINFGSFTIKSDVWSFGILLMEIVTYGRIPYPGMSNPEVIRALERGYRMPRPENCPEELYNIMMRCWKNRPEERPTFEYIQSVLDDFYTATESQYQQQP
Mcl1 Noxa PPI: disrupts binding of human Mcl-1 to Noxa peptide; TR-FRET Mcl-1/Noxa peptide binding, 2 h; actives 1.5% (n = 220,000); inhibition, % at 21.7 µM; Q07820;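 active = compounds that cut the protein-peptide binding signal by more than 50% relative to plate controls in a single-dose test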;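 also: His-tagged Mcl-1 with rhodamine Noxa BH3 peptide and terbium anti-His antibody; 0% = Mcl-1 plus Noxa peptide wells and 100% = peptide-only wells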
Mcl1 Bid PPI: Mcl-1/Bid interaction inhibition; TR-FRET Mcl-1/Bid-Dy647 peptide binding, 1536-well; inhibition, % at 21.7 µM; AID 1021; actives 0.97% (n = 220,000);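 active = compounds that cut the binding signal by more than half at the single screening dose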;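 also: His-tagged Mcl-1 with europium anti-His antibody binding Bid BH3 peptide; 0% = Mcl-1 plus peptide wells and 100% = peptide-only wells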
Bim-Mcl-1: inhibitors of Bim-Mcl-1 interaction, human. Q07820. Bead-based flow cytometry, Bim peptide-Mcl-1 binding. inhibition, % at 10 µM. actives 0.1% (n = 190,000). AID 1009; in the data active = inhibition above about 40%;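 also: 0% = no compound tracer wells and 100% = peptide blocker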
* = called active by the depositor; / = not tested or not shown; [ ] = dose if it differs, or a comment. Shown are actives, neighbours in structure and some others; about 3.5% of the full set was active somewhere.

SMILES | eIF4E-4G inh | 14-3-3 Bad inh | Hck Nef HTS | Mcl1 Noxa PPI | Mcl1 Bid PPI | Bim-Mcl-1
COc1ccc2c(c1)Cc1sc(NC(=O)c3ccccc3)nc1-2 | -2 | -6 | 2 | 11 | -9 | 1
COC(/C=C/Nc1ccc(C)cc1)=C(C#N)C#N | -11 | -7 | 1 | 6 | 17 | 0
O=C(O)C1CC(c2ccccc2)=NO1 (stereo unspecified) | 1 | 11 | 0 | 11 | -44 | 0
Cc1ccc(N=c2ssnc2Cl)cc1 | 72*[fluorescence artefact?] | 46 | -1 | 12 | 14 | -11
COc1ccc2c(c1)CCN1C2CCN2C(=O)CCC21 (stereo unspecified) | -4 | -2 | 7 | 4 | -10 | /
Nc1ccccc1N=c1ssnc1Cl | 12 | 25 | 19 | 54* | -20 | -7
CN(C)C(=O)c1cccn1-c1ncc(C(F)(F)F)cc1Cl | 2 | -15 | 22 | 3 | -8 | -2
CN1CCN(CC(=O)NC2CCCCC2)CC1 | 0 | 71* | -1 | 12 | 54* | -1
Cc1cc(NC(=O)Cn2cc([N+](=O)[O-])cn2)no1 | -1 | -12 | 18 | 10 | -30 | -2
COc1cc(/C=N/NC(=O)c2ccc(CN3C(=O)c4cccc5cccc3c45)cc2)cc(OC)c1O | 8 | -2 | 17 | 76* | -66 | /
O=C(NNC1CC(=O)N(c2ccc(Br)cc2)C1=O)c1ccccn1 (stereo unspecified) | -2 | -15 | 21 | 7 | -8 | 0
C=CCn1c(SCC(=O)Nc2sccc2C(N)=O)nc2ccc(Cl)cc2c1=O | -1 | 26 | 1 | 30 | 61* | -3
COCCn1c(C)cc(C2=NNC(=Nc3ccc(Cl)cc3Cl)SC2)c1C | -10 | 72* | 0 | 6 | -23 | -2
O=C(NC1CCCCNC1=O)c1ccc(Cl)cc1 (stereo unspecified) | 3 | 0 | 2 | 7 | -23 | -5
Cc1cccc(Oc2cc(N)cc([N+](=O)[O-])c2)c1 | 7 | 15 | -1 | 6 | -32 | -3
CC(CN1CCN(C)CC1)OC(=O)c1ccccc1 (stereo unspecified) | 14 | 71* | 1 | 29 | 27 | -3
COc1ccc2[nH]c(=O)c(CN(Cc3cccs3)C(=S)NCC3CCCO3)cc2c1 (stereo unspecified) | 71* | 2 | 24 | 29 | -139 | /
COc1cc(Cl)cc(NC(=O)CCN2CCN(C)CC2)c1 | 6 | 77* | -1 | 15 | 22 | 1
CCCn1c(SCC(=O)NNC(=O)c2ccccc2)nnc1-c1cccnc1 | -12 | 5 | -3 | 5 | -22 | /
O=C(Nc1ccc(-c2cnco2)cc1)c1ccccc1 | 0 | -7 | -2 | -12 | -8 | /
COc1ccc(/C=N/n2c(N)nc(-c3ccccc3)c2-c2ccccc2)cc1 | -21 | 11 | 2 | 48 | 57* | -3
Cn1c2ccccc2c(=O)c2c(=O)n(C3CCCCCC3)c(C3CCCCC3)nc21 | 12 | 87* | 42 | -30 | 89* | -3
CCOC(=O)c1sc2nc(NC(=O)COc3ccccc3)sc2c1C | -1 | 0 | 4 | 55* | -5 | -4
CC(NC(=O)c1ccc(Cn2cc([N+](=O)[O-])cn2)o1)c1ccccc1 (stereo unspecified) | 36*[fluorescence artefact?] | 5 | 5 | -12 | -4 | 3
COc1ccc(CNc2ccccc2SC)cc1OC | -7 | 74* | -1 | 34 | 32 | -1
SMILES | eIF4E-4G inh | 14-3-3 Bad inh | Hck Nef HTS | Mcl1 Noxa PPI | Mcl1 Bid PPI | Bim-Mcl-1
Cc1[nH]n(-c2ncc(-c3ccccc3)s2)c(=O)c1C(c1ccc(Br)cc1)C(C#N)C#N (stereo unspecified) | 5 | -25 | 5 | 78* | 28 | -6
COc1ccc(S(=O)(=O)N2CCCC2c2cccs2)cc1 (stereo unspecified) | 3 | -1 | 8 | 12 | -1 | /
COc1ccc(CN2CCN(C(=O)c3ccco3)CC2)cc1OCc1ccccc1 | -4 | 84* | 1 | 35 | 31 | 2
COc1ccc(-c2csc(NC(=O)CSc3nnc(Nc4ccccc4C)s3)n2)cc1 | 4 | -19 | 26 | -2 | -52 | -2
O=C(O)c1ccc2ncsc2c1 | 23 | 82* | 7 | 56* | 92* | /
Cn1nc(C(=O)Nc2ccc(S(=O)(=O)Nc3ncccn3)cc2)ccc1=O | -4 | -1 | 23 | 25 | -33 | /
CC(=O)Nc1cccc(NC=C(C#N)C#N)c1 | 3 | -6 | 2 | 15 | -9 | 0
CCNC(=S)N1CCCC(C(N)=O)C1 (stereo unspecified) | -1 | -7 | 13 | 9 | -58 | 2
COc1cc(O)c(/C=N/NC(=O)c2ccncc2)c(OC)c1[N+](=O)[O-] | 0 | -17 | 20 | 53* | -62 | 1
CCCOc1c(Br)cc(C2C3=C(CCCC3=O)N(C)C3=C2C(=O)CCC3)cc1OC | 4 | -4 | 54* | 7 | -30 | -8
O=C(Cn1ncc2c3ccccc3n(Cc3ccccc3)c2c1=O)NCc1ccco1 | -8 | 3 | 28 | 8 | -3 | /
Cc1cc(C)n(-c2nc3ccccc3c(=O)n2OCc2ccc(F)cc2)n1 | -3 | 70*[fluorescence artefact?] | 4 | 16 | 13 | 1
COc1ccc2c(c1O)Cc1ccccc1C2=O | 9 | 5 | 4 | 52* | 2 | 0
Cc1nc2ncnn2c(C)c1Cc1cccc(C(F)(F)F)c1 | -2 | 1 | 23 | 4 | 4 | -1
Cc1ccc(/C=c2/sc3n(c2=O)CCCN=3)o1 | -1 | -7 | -4 | 26 | -22 | 15
Cc1cc(C)c(S(=O)(=O)Nc2cc(SCC(=O)O)c(O)c3ccccc23)cc1C | 27 | 68 | 30 | 82* | 29 | 0
CCCN1Cc2cccc(C(=O)N3CCN(c4ccc(OC)cc4)CC3)c2C1=O | 5 | -24 | 24 | 13 | -34 | -1
COc1ccc(CC(=O)NCc2n[nH]c(=S)n2-c2cccc(Cl)c2)cc1 | -1 | -20 | 24 | 14 | -28 | -10
CN(C)/C=C(/C(=O)c1ccc(Cl)cc1)S(=O)(=O)c1ccc(Cl)cc1 | -9 | -11 | -1 | 5 | -24 | 0
Cc1ccc(N=Cc2c(O)ccc3ccccc23)cc1F | 0 | 7 | 5 | 34 | -3 | -2
Cc1ccc(NC(=O)c2ccc3ncsc3c2)cc1S(=O)(=O)N(C)C | 0 | 38 | 15 | 48 | 67* | /
COc1cc(/C=C2\C(=O)N(c3ccc(S(N)(=O)=O)cc3)N=C2C)ccc1OC(=O)c1ccco1 | 7 | 63 | 37 | 49 | 34 | -8

From PubChem
